Laboratory results as given in the supplement of paper PMC8975748.
Where a name gives a salt, the structure may show the parent alone.

The compounds below were run on Saccharomyces cerevisiae BY4741 SeMeCo community (assay: z-score of subpopulation abundance vs DMSO median, subpopulation auxotrophic for M; higher = larger share of this subpopulation than in DMSO controls). Conditions: 10 µM; 24 h; SM minimal medium; subpopulation (auxotrophy): M.
In short: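 Scoring was based on each subpopulation's abundance, expressed as a z-score against the vehicle-well median. A Saccharomyces cerevisiae BY4741 community with four plasmids, each restoring one auxotrophy and encoding a distinct fluorescent protein, was pre-grown overnight to OD600 1.0, diluted to 0.3, and added at 70 µl to 384-well plates acoustically predosed with library drugs (10 µM final). It then grew 24 h in minimal SM medium before paraformaldehyde fixation and automated confocal microscopy, with single-auxotroph fluorescent strains setting thresholds and autofluorescence correction.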
For CN[C@@H]1[C@H](O[C@H]2[C@H](O[C@H]3[C@H](O)[C@@H](O)[C@H](NC(=N)N)[C@@H](O)[C@@H]3NC(=N)N)O[C@@H](C)[C@]2(O)CO)O[C@@H](CO)[C@H](O)[C@H]1O [Dihydrostreptomycin sulfate], the “z-score of subpopulation abundance” value was -0.56.
In the case of C=CCc1ccc(O)c(-c2ccc(O)c(CC=C)c2)c1 [Honokiol], the “z-score of subpopulation abundance” value is reported as -0.54.
With COCCCN1CCC(NC(=O)c2cc(Cl)c(N)c3c2OCC3)CC1 [Prucalopride] the “z-score of subpopulation abundance” value was 0.21.
In the case of COCC(=O)Nc1cc(Sc2ccccc2)ccc1N=C(NC(=O)OC)NC(=O)OC [Febantel], the “z-score of subpopulation abundance” value is reported as 1.45.
For Cc1ccsc1/C=C/C1=NCCCN1C [Morantel tartrate], the “z-score of subpopulation abundance” value was 0.85.
In the case of CCn1cc(C(=O)O)c(=O)c2cc(F)c(N3CCNCC3)cc21 [Norfloxacin], the “z-score of subpopulation abundance” value is reported as 0.77.
For CC[C@H]1OC(=O)C[C@@H](O)[C@H](C)[C@@H](O[C@@H]2O[C@H](C)[C@@H](O[C@H]3C[C@@](C)(O)[C@@H](O)[C@H](C)O3)[C@H](N(C)C)[C@H]2O)[C@@H](CC=O)C[C@@H](C)C(=O)/C=C/C(C)=C/[C@@H]1CO[C@@H]1O[C@H](C)[C@@H](O)[C@@H](OC)[C@H]1OC [Tylosin], the “z-score of subpopulation abundance” value was -0.28.
With COC(=O)C1=C(C)NC(C)=C(C(=O)OC2CCCN(Cc3ccccc3)C2)C1c1cccc([N+](=O)[O-])c1 (stereo not drawn) [Benidipine HCl] the “z-score of subpopulation abundance” value was 0.13.
For CC1=C[C@H]2C(=O)O[C@H]3C[C@@H](C/C=C(\C)C[C@@H](C)/C=C/C=C4\CO[C@H](/C1=N\O)[C@@]42O)O[C@@]1(CC[C@H](C)[C@@H](C)O1)C3.CC[C@H]1O[C@]2(CC[C@@H]1C)C[C@@H]1C[C@@H](C/C=C(\C)C[C@@H](C)/C=C/C=C3\CO[C@@H]4/C(=N\O)C(C)=C[C@@H](C(=O)O1)[C@]34O)O2 [Milbemycin Oxime], the “z-score of subpopulation abundance” value was -1.4.
With CC1=Nc2ccc(Cl)cc2S(=O)(=O)N1 [Diazoxide] the “z-score of subpopulation abundance” value was -0.76.
With O=C(O)c1cc(O)c2c(c1)[C@H]([C@H]1c3cc(C(=O)O)cc(O)c3C(=O)c3c(O[C@@H]4O[C@H](CO)[C@@H](O)[C@H](O)[C@H]4O)cccc31)c1cccc(O[C@@H]3O[C@H](CO)[C@@H](O)[C@H](O)[C@H]3O)c1C2=O [Sennoside A] the “z-score of subpopulation abundance” value was -1.76.
For Oc1ccc([C@H]2COc3cc(O)ccc3C2)cc1 [Equol], the “z-score of subpopulation abundance” value was 0.37.
COc1ccc2cc(CCC(C)=O)ccc2c1 [Nabumetone] was tested, and the “z-score of subpopulation abundance” value was 0.05.
CO/N=C(\C(=O)N[C@@H]1C(=O)N2C(C(=O)O)=C(CSc3nc(=O)c(O)nn3C)CS[C@H]12)c1csc(N)n1 [Ceftriaxone Sodium Trihydrate] was tested, and the “z-score of subpopulation abundance” value was -1.17.
For CO/N=C(\C(=O)N[C@@H]1C(=O)N2C(C(=O)OC(C)OC(C)=O)=C(COC(N)=O)CS[C@H]12)c1ccco1 (stereo partly drawn) [Cefuroxime axetil], the “z-score of subpopulation abundance” value was -0.61.
With CNCCCN1c2ccccc2CCc2ccccc21 [Desipramine Hydrochloride] the “z-score of subpopulation abundance” value was 1.14.
In the case of CCCCCOc1ccccc1/C(=C\SC)n1ccnc1 [Neticonazole Hydrochloride], the “z-score of subpopulation abundance” value is reported as -1.87.
For CC(C(=O)O)c1ccc2c(c1)[nH]c1ccc(Cl)cc12 (stereo not drawn) [Carprofen], the “z-score of subpopulation abundance” value was -2.06.
CCC(C)n1ncn(-c2ccc(N3CCN(c4ccc(OCC5COC(Cn6cncn6)(c6ccc(Cl)cc6Cl)O5)cc4)CC3)cc2)c1=O (stereo not drawn) [Itraconazole] was tested, and the “z-score of subpopulation abundance” value was 0.3.
For C=CCN1CCCC1CNC(=O)c1cc2nn[nH]c2cc1OC (stereo not drawn) [Alizapride HCl], the “z-score of subpopulation abundance” value was -0.5.
In the case of CO/N=C(\C(=O)N[C@@H]1C(=O)N2C(C(=O)O)=C(CSc3nc(C)c(CC(=O)O)s3)CS[C@H]12)c1csc(N)n1 [Cefodizime Sodium], the “z-score of subpopulation abundance” value is reported as -0.97.
For C[C@H](NCc1ccc(OCc2cccc(F)c2)cc1)C(N)=O [Safinamide Mesylate], the “z-score of subpopulation abundance” value was 0.58.
Cc1ccnc(NS(=O)(=O)c2ccc(N)cc2)n1 [Sulfamerazine] was tested, and the “z-score of subpopulation abundance” value was 1.32.
With N=C(N)NS(=O)(=O)c1ccc(N)cc1 [Sulfaguanidine] the “z-score of subpopulation abundance” value was 0.
In the case of C=C[C@H]1CN2CC[C@H]1C[C@@H]2[C@@H](O)c1ccnc2ccc(OC)cc12 [Quinidine sulfate], the “z-score of subpopulation abundance” value is reported as 1.1.
With O=C(Nc1ccc(Oc2ccc(Cl)cc2)c(Cl)c1)c1cc(I)cc(I)c1O [Rafoxanide] the “z-score of subpopulation abundance” value was -0.29.
For COC(=O)Nc1nc2cc(C(=O)c3ccccc3)ccc2[nH]1 [Mebendazole], the “z-score of subpopulation abundance” value was -0.56.
Nc1nc(N)c2nc(-c3ccccc3)c(N)nc2n1 [Triamterene] was tested, and the “z-score of subpopulation abundance” value was 4.86.
